PubChem BioAssay

How the values were obtained:
[1] = inhibitors of PAF-induced NFkB signaling in CF airway cells, dose response, cell-based, uHTS hits, panel, cytotoxicity readout (AID 624344); details: CF bronchial epithelial cells, PAF-induced NFkB reporter inhibition, with PAF, run 1; at 79 µM (top of the series) unless noted
[2] = as above; details: CF bronchial epithelial cells, PAF-induced NFkB reporter inhibition, with PAF, run 2; at 79 µM (top of the series) unless noted

SMILES | inhibition [1] | inhibition [2]
COc1cc(/C=C2\SC(=O)N(CCNC(=O)c3sc4cc(F)ccc4c3Cl)C2=O)cc(OC)c1OC | 27.5% | 30.8%
CCOC(=O)c1c(-c2ccc(C)cc2)csc1NC(=O)c1ccc(N2C(=O)CCC2=O)cc1 | 30.1% | 81.4%
CC(=O)c1c(C)n(-c2ccc(C)cc2C)c2ccc(O)cc12 | 106% | 64%
COc1ccccc1-c1cc(NC=O)c2ncc(-c3ccc(F)cc3)n2c1 | 97.7% [at 39.5 µM] | 75.8% [at 39.5 µM]
Cc1ccc2[nH]cc(C(=O)CCl)c2c1 | 60.6% | 72%
COc1cc(CCc2ccccc2)c(C(=O)O)c(O)c1C/C=C(/C)CCC=C(C)C | 104% | 114%
C=C1C(=O)O[C@@H]2[C@H]3O[C@]3(C)CC/C=C(\C)CC[C@@H]12 | 101% | 99.4%
COc1ccc(-c2nc(N3CCOCC3)nc3n[nH]c(N)c23)cc1 | 117% | 104%
COc1ccccc1/C=C/C(=O)c1c2c(c(C)[nH]c1=O)CCCC2 | 110% | 96%
NS(=O)(=O)c1ccc(CCNc2nn3c(-c4cccc(OC(F)(F)F)c4)cnc3s2)cc1 | 98.6% | 102%
Cc1nc([N+](=O)[O-])c(Sc2nc3ccccc3n2C)n1Cc1ccccc1 | 101% | 115%
O=C(Nc1ccc(Br)c2ccccc12)c1ccc2ccccc2c1O | 112% | 104%
Cc1nc2c(O)c3c(c(O)c2nc1C)C1C=CC3CC1 | 114% | 103%
Cc1ccc(C(=O)Nc2cccc(C(F)(F)F)c2)cc1NC(=O)c1ccno1 | 86.8% | 111%
COc1ccc(-c2cnc(N)nc2-c2ccc(OC)cc2O)cc1 | 112% | 102%
c1csc(Cc2nn3c(-c4ccncc4)nnc3s2)c1 | 115% | 102%
Cc1ccc(Cl)cc1-c1cc(C(=O)NCc2cc(C(F)(F)F)cc(C(F)(F)F)c2)[nH]n1 | 84.9% | 96.5%
COC(=O)N1C(=O)[C@@](c2ccccc2)(C(C)C)N1C(=O)OC | 107% | 104%
O=C1NCCc2c1[nH]c1c(Cl)ccc(Cl)c21 | 101% | 113%
C/C(=N\Nc1cc(N2CCOCC2)ncn1)c1cccc([N+](=O)[O-])c1 | 115% | 95.3%

SMILES | inhibition [1] | inhibition [2]
COc1cccc(-c2ccc3ncnc(NCc4cccc(C)c4)c3c2)c1 | 118% | 104%
COc1ccc(Nc2nccc(-c3cccc(N)c3)n2)cc1 | 103% | 117%
Cc1c(NC(=O)c2cc(-c3cccs3)nc3ccccc23)c(=O)n(-c2ccccc2)n1C | 112% | 103%
O=[N+]([O-])c1cc([N+](=O)[O-])c2oc(-c3ccccc3)c(Br)c2c1O | 112% | 107%
Fc1ccc(-n2cc(-c3ccccc3)c3c(N4CCOCC4)ncnc32)cc1 | 110% | 102%
CN(C)/C=C/C(=O)c1ccc2noc(-c3ccccc3)c2c1 | 118% | 105%
NC(=O)c1cc2ccc(O)cc2oc1=Nc1ccccc1 | 92.3% | 95.2%
O=C(OC1CCOC1=O)c1ccccc1C(=O)c1ccc(Cl)c([N+](=O)[O-])c1 (stereo not given) | 98.5% | 105%
CCC1(O)CC2CN(CCc3c([nH]c4ccccc34)C(C(=O)OC)(c3cc4c(cc3OC)N(C=O)C3C(O)(C(=O)OC)C(OC(C)=O)C5(CC)C=CCN6CCC43C65)C2)C1 (stereo not given) | 107% | 78.2%
CCOc1ccc(C(C(=O)NC2CCCC2)N(C(=O)c2snc(C(N)=O)c2N)c2cccc(O)c2)cc1 (stereo not given) | 105% | 96.6%
Fc1cccc(Cl)c1/C=N/Nc1c(Cl)cncc1Cl | 101% | 104%
CC1Cc2ccccc2N1c1ncnc2nc[nH]c12 (stereo not given) | 114% | 106%
COc1ccc(/C=N/NC(=O)c2[nH]c3ccc(Br)cc3c2-c2ccccc2)cc1 | 88.4% | 71.3%
Nc1nccc(-c2ccc(-n3cnc4ccccc43)cc2)n1 | 101% | 108%
CC(C)(C)OC(=O)NCCCCCNC(=O)c1nc[nH]c1C(=O)NCC(=O)OCc1ccccc1 | 111% | 101%
CCOC(=O)COc1ccc2ccccc2c1/C=C/[N+](=O)[O-] | 100% | 97.5%
CC1CCc2sc3ncnc(N4CCOCC4)c3c2C1 (stereo not given) | 112% | 101%
O=C(Nc1ccccc1N1CCOCC1)c1cc(-c2ccco2)nc2ccccc12 | 102% | 95.6%
Cc1ccc(CNc2ncnc3ccc(-c4ccc(CO)o4)cc23)o1 | 101% | 99.1%
Cn1c(SC2=CS(=O)(=O)c3ccccc32)nc2ccccc21 | 101% | 102%
